In the supplement of paper PMC10849652:
Of roughly 8,800 targets only a part is listed; those with a hit were picked by preference. About 0.5% of all pairs of compound and target were hits. Unmarked numbers belong to inactive results.

How the values were obtained:
Assay in all cases: log2 fold change, soluble protein after heating vs DMSO (PISA); higher = thermal stabilisation; K562 lysate, 10 uM; active = over 0.2 and 3.5 SD of the protein, either way, in both replicates (recomputed)
[1] = compound: C1=CC=C(C=C1)[C@H](COC2=CC3=C(C=C2)NC(=O)N3)NC(=O)C4=CC=CN(C4=O)CC5=CC(=C(C=C5)F)F
Method in brief: (§1)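 The values are log-two fold changes in thermal stability compared with solvent controls and come from duplicates. They were obtained by TMTpro 16plex LC-MS/MS, with channel sums equalised, on the supernatant after 21,000xg for 90 min. That supernatant came from crude K562 extract at 1 mg/mL protein treated with 10 μM compound for 30 min, heated for 3 min across 48°C-58°C, pooled and brought to 0.5% NP-40 at 4°C.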

[2] = compound: CC1=C(SC2=C1C(=N[C@H](C3=NN=C(N32)C)CC(=O)N)C4=CC=C(C=C4)Cl)C
Method in brief: as §1

[3] = compound: CC1=C2C(=CC=C1)N=C(N(C2=O)C3=CC=CC=C3C)CN4C=NC5=C(N=CN=C54)N
Method in brief: as §1

[4] = compound: Cc1sc2c(c1C)C(c1ccc(Cl)cc1)=N[C@@H](CC(=O)OC(C)(C)C)c1nnc(C)n1-2
Method in brief: as §1

[5] = compound: c1ccc([C@@H]2C[C@H]2NC2CCNCC2)cc1
Method in brief: as §1

UniProt Q92759, sequence (Q92759 whole entry, looked up): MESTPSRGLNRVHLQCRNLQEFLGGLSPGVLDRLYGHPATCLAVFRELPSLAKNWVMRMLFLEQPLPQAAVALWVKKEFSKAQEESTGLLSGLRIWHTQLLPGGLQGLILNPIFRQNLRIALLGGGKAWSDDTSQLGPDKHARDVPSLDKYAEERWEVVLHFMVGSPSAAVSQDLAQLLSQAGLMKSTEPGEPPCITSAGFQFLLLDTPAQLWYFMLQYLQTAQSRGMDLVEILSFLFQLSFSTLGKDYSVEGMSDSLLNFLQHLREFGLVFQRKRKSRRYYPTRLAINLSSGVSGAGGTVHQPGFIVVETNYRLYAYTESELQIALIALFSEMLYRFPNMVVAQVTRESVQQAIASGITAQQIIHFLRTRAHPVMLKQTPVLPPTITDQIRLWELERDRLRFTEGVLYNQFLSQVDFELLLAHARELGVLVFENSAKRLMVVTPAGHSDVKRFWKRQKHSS
UniProt P41229, sequence (P41229 whole entry, looked up): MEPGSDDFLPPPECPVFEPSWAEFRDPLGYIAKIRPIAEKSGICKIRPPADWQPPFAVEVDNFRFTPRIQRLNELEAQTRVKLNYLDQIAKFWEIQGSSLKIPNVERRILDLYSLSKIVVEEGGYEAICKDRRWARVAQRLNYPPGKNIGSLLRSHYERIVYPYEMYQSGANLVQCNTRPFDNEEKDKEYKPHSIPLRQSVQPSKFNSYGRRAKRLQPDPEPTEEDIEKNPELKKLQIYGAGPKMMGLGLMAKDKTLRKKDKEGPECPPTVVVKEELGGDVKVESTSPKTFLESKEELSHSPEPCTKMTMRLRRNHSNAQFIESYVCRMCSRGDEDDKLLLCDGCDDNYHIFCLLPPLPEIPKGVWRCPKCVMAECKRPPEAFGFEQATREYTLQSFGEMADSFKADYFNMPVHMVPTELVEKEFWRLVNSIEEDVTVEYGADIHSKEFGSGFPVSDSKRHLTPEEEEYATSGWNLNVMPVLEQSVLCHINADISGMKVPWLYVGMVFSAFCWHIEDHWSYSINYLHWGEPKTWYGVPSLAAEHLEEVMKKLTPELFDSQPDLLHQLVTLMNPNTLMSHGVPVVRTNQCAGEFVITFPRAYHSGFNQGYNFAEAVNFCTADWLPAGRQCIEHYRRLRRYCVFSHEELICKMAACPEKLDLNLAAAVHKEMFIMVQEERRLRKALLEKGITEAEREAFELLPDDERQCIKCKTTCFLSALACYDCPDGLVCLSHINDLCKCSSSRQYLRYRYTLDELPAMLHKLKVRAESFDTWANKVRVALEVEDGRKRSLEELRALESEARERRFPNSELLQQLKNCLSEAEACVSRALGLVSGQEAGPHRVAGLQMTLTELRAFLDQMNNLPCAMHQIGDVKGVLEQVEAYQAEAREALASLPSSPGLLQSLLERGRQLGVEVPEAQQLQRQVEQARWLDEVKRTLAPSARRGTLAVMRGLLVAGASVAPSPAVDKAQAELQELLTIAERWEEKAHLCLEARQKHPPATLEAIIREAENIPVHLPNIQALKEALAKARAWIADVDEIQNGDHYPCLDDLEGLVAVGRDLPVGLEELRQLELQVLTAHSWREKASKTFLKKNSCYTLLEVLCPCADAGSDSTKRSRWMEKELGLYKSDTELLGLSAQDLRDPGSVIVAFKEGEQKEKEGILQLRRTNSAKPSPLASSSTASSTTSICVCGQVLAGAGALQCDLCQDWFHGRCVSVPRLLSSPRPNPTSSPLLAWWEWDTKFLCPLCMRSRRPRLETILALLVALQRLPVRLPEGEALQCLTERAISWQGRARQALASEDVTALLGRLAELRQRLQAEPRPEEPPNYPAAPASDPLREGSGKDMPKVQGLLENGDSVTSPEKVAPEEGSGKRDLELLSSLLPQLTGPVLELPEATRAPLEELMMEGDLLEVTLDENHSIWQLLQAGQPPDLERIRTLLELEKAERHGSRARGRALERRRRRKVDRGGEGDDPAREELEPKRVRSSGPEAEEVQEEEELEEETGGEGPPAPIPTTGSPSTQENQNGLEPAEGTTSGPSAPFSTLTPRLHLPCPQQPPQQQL
UniProt Q9Y5Q8, sequence (Q9Y5Q8 whole entry, looked up): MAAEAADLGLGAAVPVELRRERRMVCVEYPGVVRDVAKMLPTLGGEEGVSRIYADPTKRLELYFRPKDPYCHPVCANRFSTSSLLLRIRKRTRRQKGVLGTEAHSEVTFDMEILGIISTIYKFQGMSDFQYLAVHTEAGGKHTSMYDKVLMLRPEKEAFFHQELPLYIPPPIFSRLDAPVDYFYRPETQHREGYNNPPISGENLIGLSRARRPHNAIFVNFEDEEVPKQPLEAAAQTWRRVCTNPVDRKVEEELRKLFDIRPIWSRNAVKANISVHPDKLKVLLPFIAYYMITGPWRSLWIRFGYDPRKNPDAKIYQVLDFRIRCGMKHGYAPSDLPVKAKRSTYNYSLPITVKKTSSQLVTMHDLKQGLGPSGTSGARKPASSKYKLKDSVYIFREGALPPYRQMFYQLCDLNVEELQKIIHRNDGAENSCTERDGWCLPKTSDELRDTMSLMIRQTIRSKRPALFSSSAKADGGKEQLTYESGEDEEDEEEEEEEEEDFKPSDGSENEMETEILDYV
UniProt Q53GQ0, sequence (Q53GQ0 whole entry, looked up): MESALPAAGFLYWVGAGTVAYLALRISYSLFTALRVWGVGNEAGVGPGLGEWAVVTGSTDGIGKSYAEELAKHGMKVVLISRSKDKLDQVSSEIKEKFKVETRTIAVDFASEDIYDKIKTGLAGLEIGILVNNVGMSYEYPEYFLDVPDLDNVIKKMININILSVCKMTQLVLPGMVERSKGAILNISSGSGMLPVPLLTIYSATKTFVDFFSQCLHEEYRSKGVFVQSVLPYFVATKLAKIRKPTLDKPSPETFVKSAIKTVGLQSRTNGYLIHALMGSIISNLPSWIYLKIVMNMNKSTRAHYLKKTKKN
UniProt P09429, sequence (P09429 whole entry, looked up): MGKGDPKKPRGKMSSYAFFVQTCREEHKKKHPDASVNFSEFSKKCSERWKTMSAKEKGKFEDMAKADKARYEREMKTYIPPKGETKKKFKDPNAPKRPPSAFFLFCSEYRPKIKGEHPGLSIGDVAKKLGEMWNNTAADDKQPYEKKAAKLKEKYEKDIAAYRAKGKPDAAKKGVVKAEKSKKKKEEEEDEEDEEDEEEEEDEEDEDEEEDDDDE
UniProt P12081, sequence (P12081 whole entry, looked up): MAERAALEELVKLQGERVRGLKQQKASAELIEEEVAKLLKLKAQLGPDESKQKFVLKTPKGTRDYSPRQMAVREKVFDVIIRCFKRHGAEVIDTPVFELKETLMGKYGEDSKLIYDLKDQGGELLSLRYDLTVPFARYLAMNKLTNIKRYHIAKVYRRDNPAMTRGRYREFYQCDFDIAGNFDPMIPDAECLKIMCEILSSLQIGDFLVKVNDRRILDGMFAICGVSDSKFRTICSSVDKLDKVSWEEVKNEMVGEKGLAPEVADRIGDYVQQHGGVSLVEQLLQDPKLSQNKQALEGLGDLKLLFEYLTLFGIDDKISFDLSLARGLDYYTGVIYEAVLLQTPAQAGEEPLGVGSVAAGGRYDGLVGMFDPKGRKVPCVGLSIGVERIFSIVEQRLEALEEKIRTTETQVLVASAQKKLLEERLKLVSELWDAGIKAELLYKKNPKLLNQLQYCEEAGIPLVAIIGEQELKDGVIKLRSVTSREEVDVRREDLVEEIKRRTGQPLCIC
UniProt P49840, sequence (P49840 whole entry, looked up): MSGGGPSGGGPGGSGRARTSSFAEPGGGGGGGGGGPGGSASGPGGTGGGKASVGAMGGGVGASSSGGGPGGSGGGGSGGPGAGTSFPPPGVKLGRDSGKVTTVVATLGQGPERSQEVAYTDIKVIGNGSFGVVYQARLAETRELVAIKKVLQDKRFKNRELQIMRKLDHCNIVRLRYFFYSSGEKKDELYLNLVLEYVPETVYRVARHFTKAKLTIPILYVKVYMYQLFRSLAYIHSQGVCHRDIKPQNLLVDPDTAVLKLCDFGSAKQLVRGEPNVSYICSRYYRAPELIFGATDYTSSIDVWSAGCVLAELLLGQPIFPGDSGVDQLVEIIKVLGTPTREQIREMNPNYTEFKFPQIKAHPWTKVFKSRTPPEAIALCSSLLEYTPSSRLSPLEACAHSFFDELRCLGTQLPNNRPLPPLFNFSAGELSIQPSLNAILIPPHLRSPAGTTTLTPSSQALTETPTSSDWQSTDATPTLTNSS
UniProt P51617, sequence (P51617 whole entry, looked up): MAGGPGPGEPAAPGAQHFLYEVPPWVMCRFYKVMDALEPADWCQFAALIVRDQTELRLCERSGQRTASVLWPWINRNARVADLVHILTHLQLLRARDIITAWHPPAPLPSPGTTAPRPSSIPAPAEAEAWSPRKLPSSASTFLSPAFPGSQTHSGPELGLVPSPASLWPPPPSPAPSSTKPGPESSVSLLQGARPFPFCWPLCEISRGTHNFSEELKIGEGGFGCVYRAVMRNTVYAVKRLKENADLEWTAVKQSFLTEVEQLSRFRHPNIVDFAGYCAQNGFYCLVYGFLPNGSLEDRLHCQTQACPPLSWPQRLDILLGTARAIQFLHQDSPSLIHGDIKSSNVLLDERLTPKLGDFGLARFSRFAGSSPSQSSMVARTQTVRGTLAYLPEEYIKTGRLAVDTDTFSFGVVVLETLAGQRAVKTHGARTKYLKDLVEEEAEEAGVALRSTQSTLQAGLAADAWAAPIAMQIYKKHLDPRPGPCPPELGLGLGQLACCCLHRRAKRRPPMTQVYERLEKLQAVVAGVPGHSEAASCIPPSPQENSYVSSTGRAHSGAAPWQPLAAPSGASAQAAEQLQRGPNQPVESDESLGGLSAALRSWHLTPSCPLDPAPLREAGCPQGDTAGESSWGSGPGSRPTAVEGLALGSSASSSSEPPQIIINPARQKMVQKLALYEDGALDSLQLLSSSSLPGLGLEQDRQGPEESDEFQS

Row | Target | log2 fold change [1] | log2 fold change [2] | log2 fold change [3] | log2 fold change [4] | log2 fold change [5]
1 | IRAK1 (UniProt P51617) | -0.146 | -0.028 | -0.001 | 0.004 | 0.026
2 | GSK3A (UniProt P49840) | -0.041 | 0.03 | -0.059 | 0.036 | -0.044
3 | KDM1A (UniProt O60341) | 0.007 | -0.004 | 0.018 | 0.009 | 0.817 (active)
4 | IMMT (UniProt C9J406) | -0.055 | 0.041 | 0.049 | 0.077 | -0.056
5 | HSD17B12 (UniProt Q53GQ0) | -0.127 | -0.006 | 0.059 | 0.031 | -0.108
6 | GTF2A1 (UniProt P52655) | 0.025 | -0.033 | -0.01 | -0.057 | 0.202
7 | KDM5C (UniProt P41229) | -0.01 | 0 | 0.008 | -0.01 | 0.032
8 | HARS (UniProt P12081) | 0.025 | 0.006 | 0.001 | 0.008 | 0.002
9 | GTF3C5 isoform 3 (UniProt Q9Y5Q8) | -0.024 | 0.001 | 0.019 | 0.056 | 0.016
10 | IMPACT (UniProt Q9P2X3) | 0.093 | -0.07 | -0.18 | -0.067 | -0.13
11 | GTF2H4 (UniProt Q92759) | -0.08 | 0.044 | 0.039 | 0.015 | 0.02
12 | HMGB1 (UniProt P09429) | 0.053 | -0.048 | 0.032 | 0.056 | 0.115
